Results reported in PubChem BioAssay (NCI).
About 83,000 compounds went through this panel and 20% of them were active in at least one assay; those are over-represented in the sample as a whole.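 Percent growth is the endpoint: 0 to 100 indicates growth inhibition (40 means 60% inhibition), 0 means no net growth, and negative values indicate cell death.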 A number with no mark means an inactive call. The source made the active and inactive calls. Rule for the calls: active = growth percent below 10; inactive = the rest.

Test system: HT29 colon
Assay: NCI-60 one-dose screen, 48 h (100 = growth as untreated, 0 = no growth, -100 = all killed)
Conditions: 10 µM unless noted

SMILES | growth
Cc1nc(Nc2ncc(C(=O)Nc3c(C)cccc3Cl)s2)cc(N2CCN(CCCNC(=O)COc3ccc(C4CCC(=O)NC4=O)cc3)CC2)n1 (stereo unspecified) | -13.6% (active)
C=C1CCC2C3(C)COC(c4ccc(F)cc4)OC3CCC2(C)C1C/C=C1/C(=O)OCC1O (stereo unspecified) | -4.77% (active)
O=c1onc(-c2cc3ccccc3nc2Cl)n1-c1cccc2ccccc12 | 39.6%
O=C1NC(=O)/C(=C/c2ccccc2OCc2cc3ccccc3nc2Cl)S1 | 108%
O=C(COc1ccc(NC(=O)Nc2ccc(Cl)c(Cl)c2)cc1)N=Nc1c(O)[nH]c2ccc(Br)cc12 | -46.2% (active)
COc1cccc(/C=C/c2nc3ccccc3c(=O)n2CC(=O)Nc2ccc(Cl)cc2)c1 | 64.4%
COc1ccc(C(=O)/C=C/c2cccc(Cl)c2)cc1S(N)(=O)=O | 0.678% (active)
COc1cc(C2CC(c3cc(OC)c(OC)c(OC)c3)=NN2c2ccccc2)ccc1OCc1ccc(C)cc1 (stereo unspecified) | 85.7%
CCOP(=O)(OCCCl)c1nc(-c2ccc(C)cc2)oc1NCc1ccccc1 (stereo unspecified) | 81.7%
Cc1ccccc1[C@H]1C(C(=O)c2ccc(Cl)cc2)C2(N[C@@H]1c1ccccc1)C(=O)Nc1ccccc12 (stereo partly specified) | -88.7% (active)
Cc1ccccc1[C@H]1C(C(=O)c2ccc(Cl)cc2)C2(N[C@@H]1c1ccccc1)C(=O)Nc1ccc(Br)cc12 (stereo partly specified) | -58.6% (active)
Cc1cc(=O)oc2cc(OCCOc3ccc(/C=C/C(=O)Nc4ccccc4N)cc3)ccc12 | 30.5%
COc1cccc(/C=C/C(=O)c2ccc(OC)c(S(N)(=O)=O)c2)c1 | 4.06% (active)
Cn1cc(NC(=O)c2cc(NC(=O)c3ccc(/C=C/c4ccccc4)cc3)cn2C)cc1C(=O)NCCCN1CCOCC1 | -88.5% (active)
CN1CCN(Cc2ccc(C(=O)Nc3cccc(C#Cc4cccc5[nH]nc(N)c45)c3)cc2C(F)(F)F)CC1 | -50.3% (active)
CCCn1cc(-c2nc(Nc3ccc(C(=O)NCCCCNc4cccc5c4C(=O)N(C4CCC(=O)NC4=O)C5=O)cc3)nc3[nH]ccc23)cn1 (stereo unspecified) | 28.1%

SMILES | growth
COc1c(F)ccc(C(=O)Nc2ccc3nc(NC(=O)C4CCCN(S(=O)(=O)c5ccc(C(F)(F)F)cc5)C4)sc3c2)c1F (stereo unspecified) | 79.1%
Cn1nc(C(F)(F)F)cc1-c1cc(Cl)c(COc2ccc(Cl)cc2)c(-c2ccc(Cl)c(C(F)(F)F)c2)c1O | 6.65% (active)
COc1ccc(C(=O)/C=C/c2ccccc2Br)cc1S(N)(=O)=O | -17.2% (active)
COc1ccc2c(c1)c(/C=N/Nc1ccc3ccccc3n1)cn2C | -66.7% (active)
COc1c(F)ccc(C(=O)Nc2ccc3nc(NC(=O)C4CCCN(S(=O)(=O)c5ccc(Br)c(F)c5)C4)sc3c2)c1F (stereo unspecified) | 78.2%
COc1cc(OC)cc(-c2cc3ccc(N(C)C)cc3c(=O)[nH]2)c1 | 12.4%
Clc1cccc(-c2ccc(OCCCN3CCN(c4ccncc4)CC3)cc2)c1 | -57.5% (active)
CC12CC[C@@H]3[C@]4(C)COC(c5cn[nH]c5-c5ccc(Br)cc5)O[C@@H]4CC[C@@]3(C)[C@@H]1CC(C1=CCOC1=O)O2 (stereo partly specified) | 47.6%
CC12CC[C@@H]3[C@]4(C)COC(c5cn[nH]c5-c5cccc(Cl)c5)O[C@@H]4CC[C@@]3(C)[C@@H]1CC(C1=CCOC1=O)O2 (stereo partly specified) | 28%
CCCSc1nc(Nc2ccc(S(N)(=O)=O)cc2)c(C#N)c(-c2ccc(Cl)cc2)n1 | 33.6%
COc1ccc(-c2nc3ccc(C(=O)NN4C(=O)c5ccc([N+](=O)[O-])cc5C4=O)cc3[nH]2)cc1 | 87.1%
C=C1CC[C@@H]2[C@]3(C)COC(c4cn[nH]c4-c4ccc(Br)cc4)O[C@@H]3CC[C@@]2(C)[C@@H]1C/C=C1/C(=O)OCC1O (stereo partly specified) | 0.504% (active)
Cc1cnc(C(=O)NNc2nc3cc(F)ccc3n3c(C(=O)N4CC5CC(C4)N5)ccc23)cn1 | 41.5%
CCCSc1nc(Nc2ccc(S(N)(=O)=O)cc2)c(C#N)c(-c2cc(OC)c(OC)c(OC)c2)n1 | 16.6%
C=C1CCC2C3(C)COC(c4ccccc4)OC3CCC2(C)C1CC(NCc1ccccc1)C1=CCOC1=O (stereo unspecified) | 73.5%
C=C1CC[C@@H]2[C@]3(C)COC(c4ccccc4)O[C@@H]3CC[C@@]2(C)[C@@H]1C/C=C1/C(=O)OCC1OC(C)=O (stereo partly specified) | -93.1% (active)

Test system: SNB-75 CNS
Assay: as above
Conditions: 10 µM unless noted

SMILES | growth
O=C(COc1ccc(NC(=O)Nc2ccc(Cl)cc2)cc1)N/N=C/c1ccccc1 | -37.4% (active)
COc1cc(/C=C/C(=O)c2ccccc2)ccc1Oc1nc(Nc2ccc(F)cc2)nc(N(C)C)n1 | 39.9%
COc1ccc(C(=O)/C=C/c2ccc(Oc3nc(Nc4ccc(F)cc4)nc(N(C)C)n3)c(OC)c2)cc1 | 66.4%
C=C1CCC2C3(C)COC(c4ccc(F)cc4)OC3CCC2(C)C1C/C=C1/C(=O)OCC1O (stereo unspecified) | -21.6% (active)
O=c1onc(-c2cc3ccccc3nc2Cl)n1-c1cccc2ccccc12 | 8% (active)
O=C1NC(=O)/C(=C/c2ccccc2OCc2cc3ccccc3nc2Cl)S1 | 46.9%
O=C(COc1ccc(NC(=O)Nc2ccc(Cl)c(Cl)c2)cc1)N=Nc1c(O)[nH]c2ccc(Br)cc12 | 7.51% (active)
COc1ccc(C(=O)/C=C/c2cccc(Cl)c2)cc1S(N)(=O)=O | 29.5%
COc1cc(C2CC(c3cc(OC)c(OC)c(OC)c3)=NN2c2ccccc2)ccc1OCc1ccc(C)cc1 (stereo unspecified) | 84.1%
CCOP(=O)(OCCCl)c1nc(-c2ccc(C)cc2)oc1NCc1ccccc1 (stereo unspecified) | 69.9%
Cc1cc(=O)oc2cc(OCCOc3ccc(/C=C/C(=O)Nc4ccccc4N)cc3)ccc12 | 36.6%
COc1cccc(/C=C/C(=O)c2ccc(OC)c(S(N)(=O)=O)c2)c1 | 20.6%
CN1CCN(Cc2ccc(C(=O)Nc3cccc(C#Cc4cccc5[nH]nc(N)c45)c3)cc2C(F)(F)F)CC1 | -82.5% (active)
Cn1nc(C(F)(F)F)cc1-c1cc(Cl)c(COc2ccc(Cl)cc2)c(-c2ccc(Cl)c(C(F)(F)F)c2)c1O | -22.5% (active)
COc1ccc(C(=O)/C=C/c2ccccc2Br)cc1S(N)(=O)=O | 34.1%
COc1cc(OC)cc(-c2cc3ccc(N(C)C)cc3c(=O)[nH]2)c1 | 57.3%
Clc1cccc(-c2ccc(OCCCN3CCN(c4ccncc4)CC3)cc2)c1 | 42.8%
COc1ccc(-c2nc3ccc(C(=O)NN4C(=O)c5ccc([N+](=O)[O-])cc5C4=O)cc3[nH]2)cc1 | 83.3%
Cc1cnc(C(=O)NNc2nc3cc(F)ccc3n3c(C(=O)N4CC5CC(C4)N5)ccc23)cn1 | 71.6%
